Assay in all cases: NCI-60 one-dose screen, 48 h (100 = growth as untreated, 0 = no growth, -100 = all killed)
Holding throughout (settings): 10 µM

In assay [1] the test system is SR leukemia.
Assay [2] has as its system RPMI-8226 leukemia.
Assay [3] concerns OVCAR-8 ovarian.
In assay [4] the test system is OVCAR-5 ovarian.
For assay [5], the system named is OVCAR-4 ovarian.
The test system of assay [6] is SK-OV-3 ovarian.
Assay [7] concerns IGROV1 ovarian.
In assay [8] the test system is OVCAR-3 ovarian.
The test system of assay [9] is HS 578T breast.
In assay [10] the test system is NCI/ADR-RES ovarian.
The subject of assay [11] is T-47D breast.
Assay [12] deals with BT-549 breast.
In assay [13] the test system is MDA-MB-435 melanoma.
Assay [14] concerns SW-620 colon.
Assay [15] has as its system MCF7 breast.
In assay [16] the test system is HCT-116 colon.
The test system of assay [17] is HCC-2998 colon.
Assay [18] deals with KM12 colon.

Our source for the growth values is PubChem BioAssay (NCI).

Compounds without any hit were thinned out: in the full panel of roughly 83,000, 20% have a hit.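 Percent growth is the endpoint: 0 to 100 indicates growth inhibition (40 means 60% inhibition), 0 means no net growth, and negative values indicate cell death.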 A number with no mark means an inactive call. Activity calls are given as the source filed them. Rule for the calls: active = growth percent below 10; inactive = the rest.

As for `COc1cc(OC)cc(-c2ccc(-c3ccc(C(=N)N)cn3)o2)c1`, the growth in assay [1] is 0.771% (active); in [2], -50% (active); in [3], 9.75% (active); in assay [4], -0.187% (active); in assay [5], 23.1%; in [6] it was 31.2%. Moreover, the growth in [7] was 27%; in [8], 19.4%; in assay [9] it was -11.6% (active); in assay [10] it was 74.5%; in assay [11] it was -56.9% (active); in assay [12], -3.57% (active). The growth in assay [13] is -63.6% (active); in [14] it was -90.3% (active); in assay [15], -66.2% (active); in [16], -86.5% (active); in [17], -87.4% (active); in [18], -11.2% (active).
Consider `COc1cc(NS(C)(=O)=O)ccc1Nc1c2ccc(Cl)cc2nc2c(OC)cccc12`, for which the growth in [1] was -16.5% (active); in assay [2], -19.6% (active); in [3], 11.7%; in [4], -11.9% (active); in assay [5], 62.4%; in assay [6] it was -5.68% (active). For the same molecule, the growth in [7] was 19.3%; in assay [8], 22.4%; in assay [9], 20.2%; in [10], 25.8%; in assay [11], 27.7%; in [12], 18.3%. The growth in [13] is 51%; in assay [14] it was -32% (active); in assay [15] it was 23.7%; in assay [16] it was -63.7% (active); in [17], -26.6% (active); in assay [18], -49.4% (active).
Regarding `Cc1ncc([N+](=O)[O-])n1CCOc1ccc(C(=O)/C=C/c2ccc(C(F)(F)F)cc2)cc1`, the growth in assay [1] was -13.2% (active); in assay [2], 12.9%; in assay [3], 51.8%; in [4], 90%; in assay [5], 100%; in [6], 79.4%. Besides, the growth is 80.4% in [7]; 51.3% in [8]; 66.9% in [9]; 65.9% in assay [10]; 51.6% in assay [11]; 68.1% in assay [12]. In addition, the growth in assay [13] is 83.1%; in assay [14], 15.4%; in assay [15], 12.7%; in [16], -59% (active); in [17], 95.9%; in assay [18] it was 14.5%.
Take `CC(C)C[C@H](NC(=O)CCn1ccc2ccccc2c1=O)B(O)O`: the growth in assay [1] was 8.08% (active); in assay [2], 10.4%; in assay [3], 72.4%; in assay [4] it was 65.6%; in assay [5], 85.9%; in assay [6] it was 77.8%. For the same molecule, the growth is 93.6% in assay [7]; 28.8% in [8]; 63.3% in [9]; 87.9% in assay [10]; 27.6% in assay [11]; 43.4% in [12]. Also, the growth in assay [13] was -39.6% (active); in assay [14], 34.1%; in assay [15], 33.9%; in assay [16], 16.9%; in assay [17] it was 59.9%; in assay [18], 68.8%.
For `Cc1ccc(C2C=C(c3ccc(Cl)cc3)N=C3SC=CN32)c(Br)c1` (stereo not given), the growth in assay [1] was 0.074% (active); in assay [2] it was -0.582% (active); in [3] it was 80%; in [4], 92.8%; in assay [5], 67.4%; in [6], 101%. For the same molecule, the growth is 75.7% in [7]; 87.1% in [8]; 94.1% in [9]; 85.6% in assay [10]; 56.8% in assay [11]; 61.1% in assay [12]. Also, the growth in assay [13] was 47.1%; in [14] it was 53.9%; in assay [15], 21.5%; in assay [16], 5.04% (active); in assay [17], 91.4%; in assay [18], 78.5%.
Consider `O=C/C=C/c1ccc([N+](=O)[O-])cc1Cl`, for which the growth in [1] is 0.062% (active); in assay [2], 82.1%; in assay [3], 91.2%; in [4], 115%; in [5] it was 114%; in assay [6], 104%. Moreover, the growth in assay [7] is 82.5%; in assay [8], 108%; in assay [9], 108%; in assay [10], 101%; in [11], 86.4%; in assay [12], 106%. The growth is 95.9% in [13]; 90% in assay [14]; 62.8% in assay [15]; 2.9% (active) in assay [16]; 111% in assay [17]; 95.6% in [18].
For the molecule `NC(=O)C12C(=O)NC(=O)C1(C(=O)O)C21CCCC1` (stereo not given), the growth is 106% in [1]; 94.6% in assay [2]; 104% in assay [3]; 110% in assay [4]; 104% in assay [5]; 116% in [6]. For the same molecule, the growth is 106% in [7]; 116% in assay [8]; 107% in assay [9]; 114% in [10]; 114% in assay [11]; 104% in assay [12]. Further, the growth in [13] is 100%; in assay [14], 104%; in assay [15], 96.3%; in assay [16] it was 101%; in [17], 114%; in assay [18], 113%.
As to `O=[N+]([O-])c1ccc(S(=O)(=O)OCCCCOS(=O)(=O)c2ccc([N+](=O)[O-])cc2)cc1`, the growth was 100% in assay [1]; 106% in [2]; 108% in assay [3]; 103% in [4]; 108% in assay [5]; 115% in assay [6]. For the same molecule, the growth in assay [7] was 115%; in assay [8] it was 105%; in assay [9] it was 105%; in [10], 98.9%; in [11] it was 100%; in assay [12] it was 106%. Also, the growth was 95.1% in [13]; 102% in assay [14]; 95.9% in [15]; 108% in assay [16]; 100% in [17]; 107% in [18].
Consider `COc1ccc(-c2cc(/C=C3\C(=O)Nc4cc(Cl)ccc43)[nH]n2)cc1OC`, for which the growth in [1] was 21.9%; in [2], 79.8%; in assay [3], 104%; in assay [4] it was 95.7%; in [5], 85.6%; in assay [6] it was 78.2%. For the same molecule, the growth in assay [7] is 50.7%; in assay [8] it was 53%; in [9], 60.5%; in assay [10], 62.5%; in assay [11], 96.5%; in assay [12] it was 80.1%. Also, the growth in assay [13] is 7.28% (active); in assay [14], 47.1%; in [15], 32.2%; in assay [16], 50.9%; in assay [17], 98.8%; in [18], 64.4%.
As for `COc1cc(-c2cc(-c3cc(OC)c(OC)c(OC)c3)nc3nc(N)[nH]c(=O)c23)ccc1Oc1ccnc2cc(Cl)ccc12`, the growth in assay [1] is 5.24% (active); in [2] it was 19.7%; in assay [3] it was 42.1%; in [4] it was 103%; in [5], 39%; in assay [6], 26.2%. Also, the growth was 52.8% in assay [7]; -26.1% (active) in assay [8]; 36.3% in [9]; 21.8% in assay [10]; 30.3% in assay [11]; 34.9% in assay [12]. For the same molecule, the growth was -57.6% (active) in assay [13]; 19.6% in assay [14]; 17.4% in [15]; 16.1% in assay [16]; 56.9% in assay [17]; 13.5% in assay [18].
For `O=C(O)CCCN1C(=O)NC2(C1=O)c1ccccc1-c1ccccc12`, the growth in assay [1] was 100%; in [2] it was 99.9%; in assay [3], 97.3%; in assay [4] it was 101%; in assay [5], 106%; in assay [6] it was 103%. The growth in [7] was 101%; in assay [8], 109%; in assay [9], 93.9%; in [10] it was 96.8%; in [11], 89.4%; in [12], 96.7%. Besides, the growth in assay [13] is 103%; in [14] it was 104%; in assay [15], 97.3%; in assay [16] it was 95.6%; in assay [17], 101%; in assay [18] it was 102%.
For the molecule `C[N+]1=C(/C=C/c2ccc(I)cc2)C(C)(C)c2ccccc21`, the growth in [1] is -8.97% (active); in assay [2] it was 71.8%; in assay [3] it was 67.5%; in assay [4], 90.1%; in assay [5], 109%; in [6], 107%. Moreover, the growth was 92.3% in assay [7]; 34.4% in [8]; 101% in assay [9]; 101% in [10]; 89.3% in [11]; 93% in assay [12]. For the same molecule, the growth was 75.7% in assay [13]; 51.5% in assay [14]; 87.7% in assay [15]; 87.2% in [16]; 103% in [17]; 88.9% in [18].
In the case of `Nc1nc2c(nnn2C2CC(O)C(CO)O2)c(=O)[nH]1` (stereo not given), the growth in [1] was 32%; in assay [2], 36.2%; in [3], 38.4%; in assay [4], 87.8%; in assay [5], 51.4%; in assay [6] it was 20.2%. Besides, the growth in [7] was 67.6%; in assay [8] it was 40.8%; in assay [9] it was 75.4%; in assay [10], 30.2%; in assay [11] it was 49.8%; in assay [12] it was 61.5%. Besides, the growth is 41.1% in [13]; 33.1% in assay [14]; 37.4% in [15]; 49.5% in [16]; 51.3% in assay [17]; 44.7% in assay [18].
For the molecule `COc1ccc(-c2nsc3c2NC(=O)CC3c2ccc(Cl)cc2)cc1` (stereo not given), the growth is 67.8% in assay [1]; 72.2% in assay [2]; 90.2% in assay [3]; 100% in assay [4]; 99.8% in assay [5]; 86.9% in assay [6]. Also, the growth in assay [7] was 77.6%; in assay [8], 93.2%; in assay [9], 95.3%; in assay [10] it was 81.1%; in assay [11] it was 69.1%; in [12], 73.5%. Moreover, the growth in assay [13] is 81%; in assay [14], 103%; in assay [15] it was 88.4%; in assay [16], 85.8%; in assay [17] it was 93.2%; in [18], 82.7%.
For `Nc1nc2c(ncn2C2OC3COP(=O)(O)OC4C(COP(=O)(O)OC2C3O)OC(n2cnc3c(N)ncnc32)C4O)c(=O)[nH]1` (stereo not given), the growth in assay [1] was 57.8%; in assay [2] it was 99.4%; in assay [3], 102%; in assay [4] it was 103%; in assay [5], 105%; in assay [6] it was 87.3%. The growth in [7] was 109%; in [8] it was 107%; in [9], 105%; in [10], 102%; in [11] it was 84.4%; in assay [12], 90%. Besides, the growth in assay [13] was 105%; in [14] it was 107%; in [15], 109%; in [16], 94%; in assay [17], 99.3%; in assay [18], 104%.
